# In PubChem BioAssay (NCATS):
# Records with an inconclusive call do not appear. A number with no mark means an inactive call. Calls follow the shape of the dose curve; as a rule, active = well fitted cell-killing curve with a large enough effect; inconclusive = small, poorly fitted or top-dose-only effect, or effect the other way; inactive = flat fitted curve, though single readings scatter.
# System: Tov-21-G
# Assay: Primary qHTS to identify gynecologic anti-cancer compounds using libraries of approved drugs and bioactive compounds (AID 1345084); also: nearly all actives have a fitted effect of over 55% in size
# Settings: Gynecologic cancer cell panel viability, ATPlite luminescence, 48 h; series mostly up to 57.5 µM; activity change, negative = cytotoxicity: at the top concentration
# Method in brief: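 In this quantitative HTS, cell killing is estimated from loss of ATP-dependent luciferase light. Cells see five compound concentrations over a 48 h exposure.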
# % is scaled to controls: 0 for no effect and ±100 for the full control effect.
row,SMILES,"activity change, negative = cytotoxicity"
1,C/C=C(\C)C(=O)O[C@H]1[C@@H](O[C@]2(COC(=O)CC(C)C)O[C@H](COC(=O)C(C)CC)[C@@H](OC(C)=O)[C@@H]2O)O[C@H](COC(C)=O)[C@@H](O)[C@@H]1O (stereo partly drawn),-3.53% [at 25.3 µM]
2,C=C(C(=O)O)C1CC2=C(C)CCCC2(C)C[C@@H]1O (stereo partly drawn),-8.9%
3,O=C(NCc1ccc(F)cc1)C(=O)c1c[nH]c2ccccc12,-0.308%
4,C/C(=C\C=C\C(C)C1CCC2(C)C3CCC4C(C)(C)C(=O)CCC45CC35CCC12C)C(=O)O (stereo not drawn),5.34% [at 25.3 µM]
5,C/C(=C\CCC(C)CCO)C(=O)OC1(C)CCC2C(C(=O)O)=COC(OC3OC(CO)C(O)C(O)C3O)C21 (stereo not drawn),1.83% [at 25.3 µM]
6,CC(=O)O[C@@H]1[C@@H](OC(=O)/C=C/c2ccccc2)[C@@H](OC(C)=O)[C@H](O[C@H]2[C@@H]3C=CO[C@@H](O[C@@H]4O[C@H](CO)[C@@H](O)[C@H](O)[C@H]4O)[C@@H]3[C@@]3(CO)O[C@@H]23)O[C@H]1C,-6.45% [at 25.3 µM]
7,CCN(CC)Cc1ccc(C(=O)N(CCc2ccccc2OC)[C@@H]2CCNC2)cc1,-20.6% [at 25.3 µM]
8,O=C1OCc2cc3cccc(O[C@@H]4O[C@H](CO)[C@@H](O)[C@H](O)[C@H]4O)c3c(O)c21,-0.493% [at 38.5 µM]
9,N#Cc1ccc(C(=O)N2CCC3(CC2)N=C(N)c2c(F)ccc(F)c2N3)cn1,4.06%
10,CCCCc1ccc(C(=O)Nc2cc(-c3ccc(Cl)cc3)nn2-c2ccc(Cl)cc2)cc1,16.2%
11,O=C(C(c1ccccc1)c1ccccc1)N1CCN(CC(O)COc2cccc3ncccc23)CC1 (stereo not drawn),0.554%
12,CC(C)c1cc2c(c(O)c1O)[C@@]13CCCC(C)(C)[C@@H]1[C@H](OC3=O)C2=O,17.6% [at 38.5 µM]
13,CC(C)CNCc1ccc(-c2ccccc2S(=O)(=O)N2CCCC2)cc1,-5.67%
14,Nc1nc2c(c(N3CCNCC3)n1)CCC1=C2[C@@H]2CCCC[C@@H]2O1,-24.6%
15,CC1(C)CC[C@]2(C(=O)O)CC[C@]3(C)C(=CCC4[C@@]5(C)CC[C@H](O[C@@H]6O[C@H](C(=O)O)[C@@H](O[C@@H]7OC[C@@H](O)[C@H](O)[C@H]7O)[C@H](O)[C@H]6O)C(C)(C)C5CC[C@]43C)C2C1O (stereo partly drawn),13.8% [at 25.3 µM]
16,N[C@H]1Cc2ccccc2N(O)C1=O,-7.81%
17,C=C1CCC2C(C)(C)C(O)CCC2(C)C1CCC(C)CCOC(C)=O (stereo not drawn),6.33% [at 38.5 µM]
18,CC(C)(C)NS(=O)(=O)c1cncc(-c2cc(F)c3nc(N)nn3c2)c1,1.57%
19,C/C=C/C=C/C(O)=C1\C(O)=C(C)C(=O)[C@@]2(C)OC(=O)[C@@](C)(NC(=O)/C=C/C(=O)O)[C@@H]12,-0.151% [at 25.3 µM]

row,SMILES,"activity change, negative = cytotoxicity"
1,C[C@@H]1CCC2C(C)(C)[C@H](O)CC[C@]2(C)[C@@]12Cc1c(O)cc3c(c1O2)CN([C@@H](CCC(=O)O)C(=O)O)C3=O (stereo partly drawn),3.66% [at 25.3 µM]
2,C/C=C/C=C/C(O)=C1\C(=O)[C@]2(C)C3C(C(=O)CC/C=C/C)=C(O)C4(C)C1[C@]1(C)O[C@@]4(O)[C@@]3(C)O[C@@]12O,-10.8% [at 25.3 µM]
3,C[C@@H]1O[C@@H](O[C@H]2[C@H](OC(=O)[C@]34CCC(C)(C)C[C@H]3C3=CCC5[C@@]6(C)C[C@H](O)[C@H](O[C@@H]7O[C@H](CO)[C@@H](O)[C@H](O)[C@H]7O)[C@@](C)(CO)C6[C@H](O)C[C@@]5(C)[C@]3(C)CC4)OC[C@H](O)[C@@H]2O)[C@H](O)[C@H](O)[C@H]1O[C@@H]1OC[C@@H](O)[C@H](O[C@@H]2OC[C@](O)(CO)[C@H]2O)[C@H]1O (stereo partly drawn),-2.34% [at 6.55 µM]
4,C1CCC[C@H]2CCCN3CC[C@@H](CCCCCC[C@@H]4CCCN5CC[C@@H](CC1)O[C@@H]45)O[C@@H]23,5.89% [at 0.155 µM]
5,Cc1[nH]c2ccccc2c1C1=C(NCCc2ccc(F)cc2)C(=O)N(C)C1=O,17.4%
6,OC[C@H]1O[C@@H](O[C@H]2[C@H](OCCc3ccccc3)O[C@H](CO)[C@@H](O)[C@@H]2O)[C@H](O)[C@@H](O)[C@@H]1O,15.7% [at 25.3 µM]
7,C=C1[C@@H]2CC[C@@H]3[C@@](CCC4C(C(=O)O)(C(=O)O)C[C@@H](O[C@@H]5O[C@H](CO)[C@@H](O)[C@H](O)[C@H]5OC(=O)CC(C)C)C[C@]43C)(C2)[C@H]1O (stereo partly drawn),-25.4% [at 25.3 µM]
8,CC(=O)C1=C(C)N(c2cccc(C(F)(F)F)c2)C(=O)N[C@H]1c1ccc(C#N)nc1,3.34% [at 11.6 µM]
9,CC(CCC1(O)OC2CC3C4CCC5CC(O[C@@H]6O[C@H](CO)[C@@H](O)[C@H](O)[C@H]6O[C@@H]6O[C@@H](C)[C@H](O)[C@@H](O)[C@H]6O)C(O)CC5(C)C4CCC3(C)C2C1C)CO[C@@H]1O[C@H](CO)[C@@H](O)[C@H](O)[C@H]1O (stereo partly drawn),6.58% [at 11.6 µM]
10,CCC(C)/C=C(C)/C=C/c1cc2c(cn1)C(=O)C(C)(OC(C)=O)C(O)=C2Cl (stereo not drawn),-2.45% [at 38.5 µM]
11,CC1=CC(=O)CC(C)(C)[C@@]1(O)CC[C@@H](C)O[C@@H]1O[C@H](CO)[C@@H](O)[C@H](O)[C@H]1O,6.19% [at 38.5 µM]
12,CC1(C)CCC[C@@]2(C)C1[C@H](OC(=O)/C=C/C=C/C(=O)O)C=C1COC(=O)[C@@]12O (stereo partly drawn),3.42% [at 38.5 µM]
13,O=C1NC2CCc3nc4ccccc4c(=O)n3C2=Nc2ccccc21 (stereo not drawn),2.37% [at 38.5 µM]
14,CC(C)[N+]1(C)C2CCC1CC(OC(=O)C(CO)c1ccccc1)C2 (stereo not drawn),20.1%
15,COc1cc2oc(-c3ccc(O)cc3O)cc2c(OC)c1CC=C(C)C,0.991% [at 38.5 µM]
16,CC(=O)OC1C(O)CC2(C)C(CCC(C)C23Cc2c(O)cc(CO)c(C=O)c2O3)C1(C)C (stereo not drawn),-20.4% [at 25.3 µM]
17,Cc1[nH]nc(C(F)(F)F)c1Cc1sc2c(c1C(=O)N1C[C@](C)(O)CO1)c(=O)n(C)c(=O)n2C(C)C,1.81%
18,O=C(CC1C(=O)Nc2ccccc21)OC[C@H]1O[C@@H](OCCc2ccc(O)cc2)[C@H](O)[C@@H](O)[C@@H]1O (stereo partly drawn),0.436% [at 25.3 µM]
19,CC1CCC23COC(=O)C2=CC(O)CC3C1(C)CCC1=CC(O)OC1=O (stereo not drawn),-5.89% [at 38.5 µM]
